# High-throughput results (PubChem BioAssay)
# The list is not random: actives were taken first. Their share in the collection is about 17%.
# HT1080NT lethal: kills 2HG-producing HT-1080-NT fibrosarcoma cells; HT-1080-NT fibrosarcoma viability, CellTiter-Glo ATP luminescence, 48 h; Potency, µM (highest dose often 46.1 µM), inactives show top-dose activity, negative = less viability, hits mostly cytotoxic; 1.6% of 360,000 active; AID 686970;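 also: NT is the 2HG producing partner of a matched IDH1 knockdown line; 0% = DMSO-treated cells and -100% = media-only wells without cells; nearly all actives have a fitted effect of over 55% in size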
#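 HT-1080-NT; 750 cells/well; 5% FBS RPMI; 48 h compound, 37 degrees C; CellTiter-Glo luminescence; curve fitting and curve-class assignment.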
# HT1080 IDH1KD tx: HT-1080 IDH1 knockdown cell toxicity (counter line) | HT-1080 IDH1 knockdown viability, ATP luminescence, 48 h | Potency, µM (top dose mostly 46.1 µM), for inactives: at the highest dose activity, negative = toxicity, most hits filed as cytotoxic | 2% of 360,000 active;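 also: 0% = DMSO wells and -100% = cell-free medium wells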
#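 After a 2 h attachment period, IDH1KD HT-1080 cells took pin-transferred compound for 48 h at 37 °C; ATP-based luminescence after 10 min room-temperature reagent incubation reported viability.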
# TGFb SMAD3 inh: TGF-b pathway inhibition. HepG2 CAGA-GFP TGF-b/SMAD3 reporter, GFP fluorescence, 18 h; TGF-beta stimulated, 500 pg/mL final. Potency, µM (series often up to 46.1 µM), inactives show top-dose activity, negative = inhibition, hits mostly inhibitors. 1.2% of 410,000 active; also: % is scaled to controls: 0 for no effect and ±100 for the full control effect; nearly all actives have a fitted effect of over 65% in size
#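 First, reporter cells (HEPG2 CAGA-GFP) rested 2 h at 37 degrees C. Next, compounds were pinned in and TGF-beta added to 500 pg/mL final. After 18 h, GFP was imaged per cell and summed per well.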
# TDP1 cell noCPT: qHTS for Inhibitors of human tyrosyl-DNA phosphodiesterase 1 (TDP1): qHTS in cells in absence of CPT | DT40 Tdp1-/- hTDP1 cells, no CPT, ATP luminescence, 48 h | Potency, µM (series often up to 46.2 µM), inactives show top-dose activity change, negative = growth inhibition, usual class: inhibitors | 15% of 420,000 active; also: % is scaled to controls: 0 for no effect and ±100 for the full control effect; nearly all actives have a fitted effect of over 55% in size
#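 Compound effects on proliferation are scored in DT40 Tdp1-/-;hTDP1 cells in the absence of CPT. ATP levels (CellTiter-Glo luminescence) are recorded after a ≥48 hr, 37 °C incubation.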
# HepG2 viability: HepG2 cytotoxicity, counter-screen for TGF-b inhibitors; 0.76% of 410,000 active; Potency, µM (top dose mostly 46.1 µM), inactives show at the top dose activity change, negative = cytotoxicity, most hits filed as cytotoxic; HepG2 CAGA-GFP viability, ATP luminescence, 18 h
#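 HepG2 CAGA-GFP cells (1000/well, DMEM with 1% FBS) received compound, then TGF-beta at 500 pg/mL final, and were incubated 18 hours at 37 degrees C. Viability was read by CellTiter-Glo luminescence. Media-only wells were set as complete cell-killing and DMSO as no toxicity.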
# DT40 TDP1 CPT: DT40-hTDP1 cell growth loss with CPT | AID 686979 | Potency, µM (doses to about 46.2 µM), for inactives: at the highest dose activity change, negative = growth inhibition, most hits filed as inhibitors | 12% of 420,000 active | chicken DT40 Tdp1-/-;hTDP1 cells + 20 nM CPT, ATP luminescence, 48 h; also: % is scaled to controls: 0 for no effect and ±100 for the full control effect; nearly all actives have a fitted effect of over 55% in size
#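 Chicken DT40 Tdp1-/- cells complemented with human TDP1, 400 cells/well, exposed to compounds plus 20 nM camptothecin for at least 48 h at 37 C; viability read as ATP content by CellTiter-Glo luminescence.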
# Numbers without * were called inactive; ? = inconclusive; · = not tested or not shown; [ ] = remark or other dose. Calls follow the shape of the dose curve; as a rule, active = well fitted curve in the direction sought with a large enough effect; inconclusive = small, poorly fitted or top-dose-only effect, or another doubt; inactive = no such curve, though single readings can be large; an effect the other way counts as inactive or inconclusive. Potency is read from the fitted curve at half-maximal effect.
SMILES,HT1080NT lethal,HT1080 IDH1KD tx,TGFb SMAD3 inh,TDP1 cell noCPT,HepG2 viability,DT40 TDP1 CPT
O=C(c1ccc2c(c1)OCCO2)N(Cc1cccnc1)c1nc2ccc(Cl)cc2s1,·,·,?,-3%,-1%,-16%
CCOC(=O)c1c(S(=O)(=O)N2CCC(C(=O)Nc3ccc(C)cn3)CC2)c(C)n(C)c1C,·,·,18%,11%,4%,-4%
O=C(CNC(=O)N1CC(=O)Nc2ccccc21)NCCc1c[nH]c2ccccc12,-2%,-3%,17%,0%,-3%,-3%
COc1ccccc1[C@H]1C(c2cccc(C)c2)=NN(c2ccccc2)[C@@H]1CO,?,?,?,?,-78%,?
CCC/C=C(\CCC)C(NC(=O)OCC(C)C)c1ccc(C(=O)OC)cc1 (centres undefined),-2%,-12%,-33%,15µM*,-17%,23µM*
CCN(CCCNC(=O)c1cc(Nc2ccccc2OC)nc2ccccc12)c1cccc(C)c1,·,·,?,7.3µM*,-2%,21µM*
CC(C)C(=O)Nc1ccc(NC(=O)c2cccc3c(Br)cccc23)cc1,18%,22%,0%,?,2%,16µM*
C/C=C(/C)C(=O)OC(C)(C)[C@@H]1Cc2c(ccc3ccc(=O)oc23)O1,6%,11%,?,?,2%,18µM*
CN(C)C(=O)c1ccc(NC(=O)c2cc(-c3ccco3)nc3ccccc23)cc1,1%,-1%,7%,?,-35%,?
Cc1ccc(S(=O)(=O)N2CCN(c3nc(-c4cccs4)nc4ccccc34)CC2)cc1,25%,9%,3%,11µM*,3%,?
COc1ccc(Cl)cc1C(=O)Nc1cccnc1,3%,3%,-7%,18%,-16%,3%
O=C(c1ccccc1)c1ccc(C(=O)N2CCN(c3ccc(F)cc3)CC2)o1,-21%,-24%,?,12µM*,-24%,?
COc1ccc(N(C(=O)CNC(=O)c2cccs2)C(C(=O)NC2CCCC2)c2ccncc2)cc1 (centres undefined),2%,4%,-1%,21%,5%,-7%
O=C(COc1cccc(Cl)c1)Nc1ccc(N2CCOCC2)cc1,-5%,-10%,?,?,-1%,-22%
O=C(NCCc1csc(-c2ccc(C(F)(F)F)cc2)n1)c1ccc(F)c(F)c1,·,·,11µM*,·,-74%,·
Cc1ccc(S(=O)(=O)c2c(Nc3cc(C)ccc3C)sc(C(=O)c3ccc4c(c3)OCO4)c2N)cc1,·,·,-2%,7.3µM*,-37%,6.5µM*
CC1(c2ccc(OC(F)F)cc2)NC(=O)N(/N=C/c2c(O)ccc3ccccc23)C1=O (centres undefined),?,?,?,-35%,-118%,-13%
COc1cc(C(C)=O)ccc1Oc1ncnc2c1cnn2-c1ccc(F)cc1,6%,6%,?,9.2µM*,0%,?
Cc1ccc(NC(=O)N2CCN3CCCCC3C2)cc1C (centres undefined),·,·,-6%,-2%,-12%,2%
O=C(Cn1cnc2ccccc21)OCC(=O)N1CCCCC1,0%,21%,4%,-14%,-3%,6%
COc1ccc(CCNC(=O)CCCCn2c(=O)c3ccccc3n(Cc3ccc(F)cc3Cl)c2=O)cc1OC,·,·,-1%,6.5µM*,17%,21µM*
CCOc1ccc(NC(=O)CN2CCN(CC(=O)Nc3ccccc3OC)CC2)cc1,-6%,-2%,-18%,?,2%,?
O=C(CCOc1ccccc1)N1CCN(c2ccc(O)cc2)CC1,1.5µM*,4.6µM*,3%,?,6%,?
Cc1cccc(N2CCN(C(=O)Nc3cn(CC(C)C)c(=O)c4ccccc34)CC2)c1C,·,·,?,7.3µM*,-23%,8.2µM*
CC(C)NC(=O)C1(C#N)C=C1c1ccccc1 (centres undefined),16µM*,?,·,16µM*,·,?
SMILES,HT1080NT lethal,HT1080 IDH1KD tx,TGFb SMAD3 inh,TDP1 cell noCPT,HepG2 viability,DT40 TDP1 CPT
Cc1[nH][nH]c(=O)c1C(c1c(C)[nH][nH]c1=O)c1cn(Cc2ccc(Cl)c(Cl)c2)c2ccccc12,-20%,?,13µM*,2.1µM*,-19%,2.1µM*
CC(C)Cc1nnc(NC(=O)Cc2ccc([N+](=O)[O-])cc2)s1,-3%,0%,1%,3%,0%,18%
COc1ccc2[nH]c(C(=O)N3CCN(Cc4ccccc4)CC3)cc2c1OC,?,-20%,-9%,-27%,-11%,-2%
Cc1ccc(NC(=O)C2(c3ccccc3)CCCC2)nc1,-1%,3%,-4%,15µM*,0%,?
COc1ccc(CCN(C)C(=O)c2cc(=O)c3ccccc3o2)cc1OC,15%,29%,1%,-21%,2%,-7%
CS/C(=N\S(=O)(=O)c1cccs1)Nc1ccc(Br)cc1F,-1%,-9%,8%,?,-6%,2%
Fc1ccc(N2CCN(Cc3cccn3-c3nnc(N4CCN(C5CCCCC5)CC4)s3)CC2)cc1,·,·,18%,-15%,-34%,9%
CN(C(=O)CC1C(=O)NCCN1Cc1ccccc1F)C1CCOCC1 (centres undefined),-1%,0%,-14%,2%,-21%,-1%
COC(=O)[C@@]12C[C@@H](CC(=O)NCCC(C)C)C(=O)N(Cc3ccc4c(c3)OCO4)C1=CCC(C)(C)C2,?,?,·,18µM*,·,?
CCOC1=C2[C@H](c3ccccc3Cl)N(S(=O)(=O)c3ccc(C)cc3)C[C@H]2C(C#N)(C#N)C(C#N)(C#N)C1,-1%,-1%,?,9.2µM*,-41%,4.6µM*
CCc1ccc(NC(=O)C(=O)NCCN2CCN(C(=O)c3ccc(OC)cc3)CC2)cc1,-3%,-13%,-3%,13µM*,-14%,?
C/C(=N\Nc1ccccc1)c1cccc(N)c1,-5%,-23%,-11%,7%,19%,7%
O=C(c1cc2nc(-c3ccccc3)cc(C(F)(F)F)n2n1)N1CCN2CCCC2C1 (centres undefined),?,-5%,1%,?,-4%,-24%
CCOC(=O)Cn1c(-c2cccnc2)nc(-c2ccccc2)c1-c1ccccc1,-11%,-9%,-2%,23µM*,-4%,?
